Measurements reported in PubChem BioAssay AID1542 (National Center for Advancing Translational Sciences (NCATS), 2009).
Results filed as inconclusive are left out. The source made the active and inactive calls. Calls come from the whole dose curve; as a rule, active = well fitted curve in the direction sought with a large enough effect; inconclusive = small, poorly fitted or top-dose-only effect, or effect the other way, or another doubt; inactive = no such curve, though single readings can be large or run the other way.

biological target: Pyruvate kinase PKM (Homo sapiens) (UniProt P14618); experiment: Secondary assay for Activators of Human Pyruvate Kinase M1 isoform; settings: purified hPK-M1, LDH-coupled NADH fluorescence kinetic; series mostly up to 57.5 µM
Description: Confirmatory assay NIH Chemical Genomics Center [NCGC] Matthew G. Vander Heiden, M.D., Ph.D. [Harvard Medical School, 77 Avenue Louis Pasteur, Boston, MA 02115] NCGC Assay Overview: Human pyruvate kinase […] (hPK-M1)enzyme was supplied as a highly purified (>95% pure) preparation from Harvard Medical School and a secondary assay was used to evaluate compounds. This assay couples the formation of pyruvate from hPK-R using lactate dehydrogenase (LDH) and NADH. The depletion of NADH is followed in a fluorescent-based kinetic assay that follows the formation of pyruvate to lactate, as catalyzed LDH. Pyruvate kinase substrates, PEP and ADP, were present in the assay at 0.1 mM and 4 mM respectively. In this kinetic assay initial rates were determined by following the fluorescence of NADH depletion.
NCGC Assay Protocol Summary: Three uL of substrate mix (final concentration, 50 mM Tris-Cl pH 8.0, 200 mM KCl, 15 mM MgCl2, 0.1 mM PEP, 4.0 mM ADP, and 0.2 mM NADH) was dispensed into black-solid 1536 well plates. 23 nL of compounds were delivered by a pin tool and 1 uL of enzyme mix (final concentrations, 10 nM hPK-M1 and 1 uM of LDH) was added. Plates were immediately placed in ViewLux (Perkin Elmer) and NADH fluorescence was determined at 30 second exposure intervals for between 3 and 6 minutes. Data were normalized to the uninhibited controls.

Sequence of Pyruvate kinase PKM (Homo sapiens) (P14618 whole entry, looked up, canonical isoform): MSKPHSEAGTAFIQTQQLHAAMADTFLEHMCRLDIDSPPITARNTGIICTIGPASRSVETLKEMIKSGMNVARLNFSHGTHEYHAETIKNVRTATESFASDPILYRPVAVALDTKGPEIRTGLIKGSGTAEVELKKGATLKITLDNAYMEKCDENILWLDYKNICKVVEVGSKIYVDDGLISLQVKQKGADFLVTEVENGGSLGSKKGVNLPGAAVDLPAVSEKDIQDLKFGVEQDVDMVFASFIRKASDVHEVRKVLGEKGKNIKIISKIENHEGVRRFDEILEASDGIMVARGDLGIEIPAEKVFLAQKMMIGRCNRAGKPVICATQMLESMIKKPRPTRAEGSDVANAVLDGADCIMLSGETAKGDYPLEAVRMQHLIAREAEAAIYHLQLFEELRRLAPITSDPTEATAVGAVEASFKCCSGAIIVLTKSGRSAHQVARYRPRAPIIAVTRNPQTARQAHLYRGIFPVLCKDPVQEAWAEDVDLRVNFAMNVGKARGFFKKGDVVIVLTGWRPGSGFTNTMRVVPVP

outcome, inactive:
COc1ccc(S(=O)(=O)N2CCN(S(=O)(=O)c3c(F)cccc3F)CC2)cc1, Cc1cc2c(s1)c1cnn(Cc3ccccc3F)c(=O)c1n2Cc1ccccc1F, O=S(=O)(c1ccc2c(c1)OCCCO2)N1CCN(S(=O)(=O)c2c(F)cccc2F)CC1, COCCCc1cc(F)c(S(=O)(=O)N2CCN(S(=O)(=O)c3ccc4c(c3)OCCO4)CC2)cc1F, O=C1CN(S(=O)(=O)c2c(F)cccc2F)CCN1S(=O)(=O)c1ccc2c(c1)OCCO2
